Screening data from PubChem.
TTR transcr act: increases transthyretin transcription | SH-SY5Y TTR promoter Gaussia luciferase, luminescence; 100% = recombinant luciferase protein wells | activation, % at 16.7 µM | actives 1.3% (n = 92,000) | AID 1117267;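 active means activation above the mean of all tested compounds plus 3 SD, cut at about 9.5% in these data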;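 further: cells exposed to compounds for one day before reading; 0% = median of all test compound wells on the plate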
HuH7 TTR inh: HuH7 TTR transcription inhibition, counter-screen. shares compounds with TTR transcr act. HuH7 TTR promoter-Gaussia luciferase reporter, luminescence. inhibition, % at 16.7 µM. actives 4% (n = 1,100);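 active means average inhibition above the solvent-only control wells' mean plus 3 SD, cut at about 15% in these data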;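 further: 0% = cells with DMSO only and 100% = cells with inhibitor control FD; inhibitors lower well luminescence so higher value means more inhibition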
TTR up confirm: human TTR transcription activation, confirmation | shares compounds with TTR transcr act | SHSY5Y TTR promoter Gaussia luciferase, luminescence; 100% = purified Lucia enzyme wells, no cells | activation, % at 16.7 µM | 1,100 tested, under 10 active | AID 1117280;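 active means mean activation above a set limit taken from the earlier primary screen, cut at about 11% in these data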;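 further: 0% = DMSO-treated cells and 100% = recombinant Lucia luciferase without cells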
* = called active by the depositor. The sample as a whole holds a higher share of hits than the screen did.

SMILES	TTR transcr act	others
C[C@H]1CN([C@@H](C)CO)C(=O)CCCn2cc(nn2)CO[C@@H]1CN(C)S(=O)(=O)c1ccc(Cl)cc1	3
O=C1CCC[C@H]2C[C@H](NCc3ccc(F)cc3F)CC[C@]23CCCN13	-1
CCOc1ccc(CCNC(=O)c2c(C)nn(-c3ccccc3)c2Cl)cc1OCC	12*	HuH7 TTR inh=-16;TTR up confirm=0
COc1ccc(CNC(=O)O[C@H]2CC[C@@]34CCCN3C(=O)CCC[C@H]4[C@H]2C)cc1	-2
COC(=O)[C@]12C[C@H](CC(=O)NCc3cccc(C(F)(F)F)c3)C(=O)N(CCC3=CCCCC3)C1=C[C@H](C1CCCC1)O[C@@H]2C	0
COC(=O)c1[nH]c2cccc(OC)c2c1NC(=O)CCN1CCN(c2ccccc2F)CC1	-4
COc1ccccc1CNC(=O)c1cc(-c2ccccc2C)nn1CC1CC(c2cccnc2)=NO1 (stereo not drawn)	-3
CCCCn1nnnc1C1c2ccccc2OCC(=O)N1Cc1ccc2c(c1)OCO2 (stereo not drawn)	4
Cc1ccc2nc(-c3sc4nc(C)ccc4c3N)[nH]c2c1	-2
COc1cccc(C2CC(=O)Nc3n[nH]c(-c4ccccc4)c32)c1OC (stereo not drawn)	1
COc1ccc(C(=O)C2CCCN(C(=O)c3cccc(N(C)C)c3)C2)cc1OC (stereo not drawn)	12*	HuH7 TTR inh=-12;TTR up confirm=0
CC(C)CNC(=O)OCc1cn(Cc2ccccc2)nn1	2
CCn1cnc2c1c(=O)n(CC(=O)O)c(=O)n2Cc1ccccc1	5
CCC[C@H]1[C@@H](OC(=O)NCc2ccc(C(F)(F)F)cc2)CC[C@@]23CCCN2C(=O)CCC[C@@H]13	-1
COc1ccc(S(=O)(=O)N2CCN(Cc3ccccc3OC)CC2)cc1	-1
CCOC(=O)[C@]12CCCCC/C=C\1N(CCc1ccc(Cl)cc1)C(=O)[C@H]2CC(=O)NCCC(C)C	-2
CCOCCCNC(=O)c1cc(C)nn1-c1ccccc1	0
COc1ccc(NC(=O)C(F)(OC)C(F)(F)F)c(OC)c1 (stereo not drawn)	14*	HuH7 TTR inh=-8;TTR up confirm=1
Cn1cc(CCNC(=O)CC2C(=O)NCCN2Cc2cccc(Oc3ccccc3)c2)cn1 (stereo not drawn)	1
O=S1(=O)CCOC[C@H](Cc2ccccc2)N1Cc1ccc(F)cc1	6
COc1ccc(Oc2c(Cl)cnn(-c3ccc(C(C)C)c(C)c3)c2=O)cc1	1
Clc1ccc(-c2nc(-c3ccncc3)no2)c(Cl)c1	3
CCOC(=O)[C@@]12CCC3=C1N(CCC3)C(=O)[C@H](CC(=O)NCCc1ccccc1OC)C2	-1
CC(C)C(=O)Nc1cccc(-c2nc3ccccc3o2)c1	-1
CC(C)CN(C(=O)CSc1nnnn1C)C1CCS(=O)(=O)C1 (stereo not drawn)	2
SMILES	TTR transcr act	others
CN(CC(=O)N1CCCCCC1)S(=O)(=O)c1ccc(Br)cc1	20*	HuH7 TTR inh=-18;TTR up confirm=0
C=CCc1ccc(OCCn2cccc2C=O)c(OC)c1	-4
COC(=O)C1CN(CCO)CCS(=O)(=O)N1Cc1cccc(Cl)c1 (stereo not drawn)	0
Cc1ccc(CN2C(=O)N/C(=C\c3ccc(-c4ccc(C(=O)O)cc4C)o3)C2=O)cc1	11*	HuH7 TTR inh=-18;TTR up confirm=0
Cc1ccnc2nc(C(=O)OCC(=O)NCCc3ccc(Cl)cc3)nn12	1
O=S(Cc1cc(Sc2ccccc2)nc(-c2ccccc2)n1)c1ccccc1 (stereo not drawn)	12*	HuH7 TTR inh=12;TTR up confirm=-1
Cc1cccc(CSc2nc3c(cc2C#N)CCC3)c1	-2
Cc1cc(N=O)no1	-1
COc1cc(CCC(=O)OCC(=O)Nc2c(C)cc(C)cc2C)cc(OC)c1OC	2
O=C(NN1C(=O)C2CC=C(Cl)CC2C1=O)c1ccncc1 (stereo not drawn)	12*	HuH7 TTR inh=2;TTR up confirm=-1
Cn1c(=O)c2c(nc(SCC(=O)c3ccc(F)cc3)n2C)n(C)c1=O	0
O=C(COC(=O)c1ccccc1O)Nc1ccc(S(=O)(=O)N2CCCCC2)cc1	-4
O=C(NCc1ccccc1)c1ccc(CO)cc1	-1
COC(=O)c1ccc[n+](CC(=O)Nc2ccc(OC(F)F)cc2)c1	7
Cc1ccc(-c2nc3ncccn3c2NC(=O)c2ccccc2)cc1	0
Cc1cc2oc(C(=O)N(Cc3ccc(N(C)C)cc3)CC3CCCO3)c(C)c2cc1C (stereo not drawn)	51*	HuH7 TTR inh=-10;TTR up confirm=0
CC(=O)Nc1cccc(-c2csc(N)n2)c1	9.7*	HuH7 TTR inh=-13;TTR up confirm=0
COc1ccc([N+](=O)[O-])c(OC)c1C(=O)NC(=O)Nc1c(F)cc(F)cc1F	126*	HuH7 TTR inh=-7;TTR up confirm=0
CC(/C=C1\SC(=S)N(C(C(=O)O)c2ccccc2)C1=O)=C\c1ccccc1 (stereo not drawn)	0
CCN1CCCCC(NC(C)=O)C1=O (stereo not drawn)	0
CCC1(CC)C(=O)N=C2c3ccccc3C(=O)N21	48*	HuH7 TTR inh=-16;TTR up confirm=0
COc1ccc(NC(=O)CSc2nc(N)c(NC(=O)c3ccccc3F)c(=O)[nH]2)cc1	-1
CS(=O)(=O)c1ccc(C(=O)N(CCc2ccccc2)Cc2ccccc2)cc1	9.7*	HuH7 TTR inh=-8;TTR up confirm=1
CC(C)Oc1cccc(-c2csc(N3CCC(C(N)=O)CC3)n2)c1	3
Cc1cc(C)c(N(CC(=O)NCc2ccccc2)C(=O)c2csnn2)c(C)c1	0
SMILES	TTR transcr act	others
COC[C@H]1CCCN1c1ccc2c(c1)O[C@@H]1CCN(C1)S2(=O)=O	1
Cc1ccc(S(=O)(=O)N(C)C[C@H]2Oc3cc(Br)ccc3S(=O)(=O)N([C@H](C)CO)C[C@@H]2C)cc1	6
O=S1(=O)c2c(cccc2N2CCC[C@@H]2CO)O[C@H]2CCN1C2	4
Cc1ccccc1CN1CCCCC(NC(=O)Nc2ccccc2-c2ccccc2)C1=O (stereo not drawn)	-1
COc1ccc(-c2noc(CCC(=O)Nc3nc4ccccc4s3)n2)cc1	6
CC(C)C[C@H]1COc2cccc(F)c2S(=O)(=O)N1Cc1cn(CCC2OCCCO2)nn1	2
COc1cc2c(cc1OC)C1=NC(=O)CN1C(SCc1ccc(C)cc1)=N2	-2
Cc1onc(-c2c(Cl)cccc2Cl)c1C(=O)Nc1ccc(N2CCOCC2)cc1	0
COC(=O)[C@H]1C[C@@H]1[C@H](NC(=O)c1cc(C)on1)c1ccccc1	4
C[C@H](NS(=O)(=O)c1ccccc1)C(=O)N1CCN(C(c2ccccc2)c2ccccc2)CC1	-3
COc1n[nH]c(C(=O)Nc2cc(F)ccc2C)c1[N+](=O)[O-]	10*	HuH7 TTR inh=-15;TTR up confirm=-1
CCN1C(=O)[C@H]2[C@@H](c3ccc(OC)cc3)N[C@]3(CCCN(Cc4ccccc4)C3=O)[C@H]2C1=O	0
CCC1(c2ccccc2)NC(=O)N(CC(=O)N(c2ccccc2)C2CCS(=O)(=O)C2)C1=O (stereo not drawn)	5
Fc1cc(F)cc(NC(=S)Nc2ccccc2N2CCOCC2)c1	12*	HuH7 TTR inh=-3;TTR up confirm=-1
CC(C)=CCN1CCN(Cc2ccc3nsnc3c2)CC1CCO (stereo not drawn)	1
